In all, about 1,600 compounds went through this assay and about 1,100 (69%) were called active. The set was probably picked from earlier hits. Only a sample is shown. Measured potencies and affinities stand elsewhere. Results filed as inconclusive are left out.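 Rule for the calls: active = signal drop with fitted half-maximal concentration no higher than twice the top valid tested concentration; inconclusive = flat curve with 30 to 70% signal loss, or poor fit; inactive = the rest, including signal rises and flat curves within 30%.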 Non-standard residues stand in square brackets, D forms with d. Residues, ends and D or L forms follow the SMILES beside them. *: point of attachment. Ac5c = NC1(C(=O)O)CCCC1; Cbz = O=C(OCc1ccccc1)*

Results on 61 molecules are retold here after PubChem BioAssay AID624134 (Broad Institute, 2012).

This experiment is described as follows: loss of viability in HepG2 cells – cell-based, CellTiter-Glo, cherry-picked, cytotoxicity control for Shn3 inhibitor project, dose response (AID 624134).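 Note: 0% = median of neutral control wells and -100% = median of positive control wells.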 The settings on record: CellTiter-Glo ATP luminescence, 48 h; series mostly up to 35 µM; activity change, negative = cytotoxicity: at the top concentration. In general terms: In ATP-based viability assays light output follows the ATP content of the culture.
For the molecule `CCCCNc1cccc2c1S(=O)(=O)N(CCCC)CC(COCc1ccccc1)O2` (stereo unspecified), the “activity change, negative = cytotoxicity” value is -6.62% (inactive). Next, `C=CCn1c(C)cc(C(=O)CN2C(=O)c3ccccc3S2(=O)=O)c1C`: -11.7% (inactive); `CC(NNC(=S)N1CCN(c2ccccn2)CC1)c1nccc2ccccc12` (stereo unspecified): -14.5% (inactive). Next, `CCOC(=O)C1=C(C)N(CCCC(=O)O)C(=O)NC1c1ccc2ccccc2c1` (stereo unspecified): -2.41% (inactive).

As to `CC1Cc2cc(S(=O)(=O)N3CCC(C(=O)N4CCN(c5ccccc5F)CC4)CC3)ccc2N1C(=O)C1CC1` (stereo unspecified), the “activity change, negative = cytotoxicity” value is -1.82% (inactive). With `CC(=O)N1c2ccc(S(=O)(=O)N3CCC(C(=O)N4CCN(c5ccccc5F)CC4)CC3)cc2CC1C` (stereo unspecified), the “activity change, negative = cytotoxicity” value was 4.49% (inactive). Next, `CC(=O)Oc1ccc(OC(C)=O)c(SCCCCCCl)c1`: -11.1% (inactive); `CN1/C(=C\C(=O)CN2C(=O)NC3(CCCCCC3)C2=O)C(C)(C)c2ccccc21`: -23% (inactive). Next, `Cc1ccc(N2C(=O)c3cccc4c([N+](=O)[O-])ccc(c34)C2=O)c2cccnc12`: -22% (inactive); `O=C(N[C@@H]1C/C=C\C[C@H](CC(=O)N(CCO)Cc2ccccc2)C(=O)NC[C@@H](c2ccccc2)OC1=O)OCC1c2ccccc2-c2ccccc21`: -27% (inactive). Next, `CN(CC(=O)Nc1cc(S(=O)(=O)N2CCCC2)ccc1Cl)Cc1ccc2c(c1)OCO2`: -8.05% (inactive); `Cc1ccc(NC(=O)NCCCN2CCOCC2)cc1`: 4.85% (inactive). With `CC12CC(O)C3c4ccc(O)cc4CCC3C1CCC2=O` (stereo unspecified), the “activity change, negative = cytotoxicity” value is -11.4% (inactive). Take `CCCCCOC(=O)c1[nH]c2c(c1C)C(=O)CC(c1ccco1)C2` (stereo unspecified): the “activity change, negative = cytotoxicity” value is -17.9% (inactive). For `CCOC(=O)CNC(=O)C1(NC(=O)CNC(=O)OCc2ccccc2)CCCC1` (Cbz-Gly-[Ac5c]-Gly-OEt), the “activity change, negative = cytotoxicity” value is 1.52% (inactive). Next, `CCC(C)[C@H]1CNC(=S)N1CCc1cc(C(F)(F)F)cc(C(F)(F)F)c1` (stereo partly specified): -12.5% (inactive). On to `CC(C)N=C(N)N=C(N)Nc1ccc(Cl)cc1`, for which the “activity change, negative = cytotoxicity” value is -14.4% (inactive). Next, `Cc1cc(C)cc(C(=O)NCC(=O)OCC(=O)NCC(F)(F)F)c1`: -10.9% (inactive); `CSC1SCC2C(=O)N(C)C(C(C)C)C(=O)OCC(NC(=O)c3cnc4ccccc4n3)C(=O)NC(C)C(=O)N(C)C1C(=O)N(C)C(C(C)C)C(=O)OCC(NC(=O)c1cnc3ccccc3n1)C(=O)NC(C)C(=O)N2C` (stereo unspecified): -23.9% (inactive); `O=C1ON=C(c2ccccc2)/C1=C/c1ccc(-c2ccccc2[N+](=O)[O-])o1`: -7.62% (inactive). Consider `Cc1cc(C(=O)COC(=O)c2ccccc2O)c(C)n1Cc1cccs1`, for which the “activity change, negative = cytotoxicity” value was 0.392% (inactive).

As to `COc1ccc2c(CC(=O)OCC(=O)N(C)c3c(N)n(Cc4ccccc4)c(=O)[nH]c3=O)coc2c1`, the “activity change, negative = cytotoxicity” value was 0.984% (inactive). Next, `CC(Oc1ccc(F)cc1)C(=O)N(CCC1=CCCCC1)c1c(N)n(Cc2ccccc2)c(=O)[nH]c1=O` (stereo unspecified): -32.6% (inactive); `Cn1cccc1Cc1nnc(SCC(=O)NCCc2ccccc2)n1-c1ccc(F)cc1`: -2.41% (inactive).

Take `CCCOc1ccccc1C1CC(=O)Nc2cc3c(cc21)OCCO3` (stereo unspecified): the “activity change, negative = cytotoxicity” value is -16.2% (inactive). As for `COc1cc(C#Cc2c(-c3cncn3C)n(C)c3ccc(-c4ccc(OC)nc4)cc23)cc(OC)c1`, the “activity change, negative = cytotoxicity” value is -10% (inactive).

On to `O=C(c1n[nH]c(=O)c2ccccc12)N1CCN(C2c3ccccc3-c3ccccc32)CC1`, for which the “activity change, negative = cytotoxicity” value is -7.71% (inactive). Next, `Cn1cc(CN(CCO)Cc2cccs2)c(-c2cccc(Cl)c2)n1`: -1.41% (inactive); `Cc1noc(C)c1COC(=O)[C@@H](NC(=O)c1ccccc1)C(C)C`: 2.94% (inactive).

For the molecule `COc1ccc(CN(C(=O)CSc2nnc(-c3ccc(F)cc3)o2)c2ccc(F)cc2)cc1`, the “activity change, negative = cytotoxicity” value was -3.67% (inactive). Next, `Fc1ccccc1N1CCN(Cc2nc(-c3ccccc3)no2)CC1`: -9.95% (inactive); `O=C(Nc1cc2c3c(c1)C1CCCC1CN3CC1CCCC21)c1ccc([N+](=O)[O-])cc1` (stereo unspecified): -8.21% (inactive).

On to `CCCCC[C@H]1CN(Cc2ccc(OC)cc2)C(=O)[C@@H]1CC(=O)NCc1ccccc1`, for which the “activity change, negative = cytotoxicity” value was -12.3% (inactive). Turning to `Cc1ccc(CS(=O)(=O)c2ncc(Cl)c(C(=O)Nc3nnc(C)s3)n2)cc1`, the “activity change, negative = cytotoxicity” value was -16% (inactive). Turning to `CSc1nnc(NC(=O)c2nc(S(=O)(=O)Cc3ccccc3F)ncc2Cl)s1`, the “activity change, negative = cytotoxicity” value is -11% (inactive). Next, `CCn1c(=O)c(C(=O)Nc2nc3ccccc3[nH]2)c(O)c2ccccc21`: 1.78% (inactive). Next, `CCOC(=O)c1cccc(NC2c3ccccc3C(=O)N2Cc2ccco2)c1` (stereo unspecified): -2.92% (inactive). Next, `CCOC(=O)c1c(C)[nH]c(C)c1C(=O)CSc1nc2ccccc2c(=O)n1-c1ccc(CC)cc1`: -19.7% (inactive); `CCOC(=O)Cn1c(=O)c(-c2cc(Br)ccc2N)nc2ccccc21`: -8.59% (inactive). With `CCOC(=O)Cn1c(S(=O)(=O)Cc2ccccc2Cl)nc(-c2ccccc2)c1-c1ccccc1`, the “activity change, negative = cytotoxicity” value was -12.6% (inactive).

In the case of `CSc1nnc(-c2ccco2)n1-c1ccccc1`, the “activity change, negative = cytotoxicity” value was 0.586% (inactive). Next, `CCC(C)c1ccc(S(=O)(=O)N2CCN(C(=O)c3ccc(Cl)c(S(=O)(=O)N4CCOCC4)c3)CC2)cc1` (stereo unspecified): -13.9% (inactive). As to `CCCCCCC#Cc1ccc2c(c1)COc1c3ccccc3nn1-2`, the “activity change, negative = cytotoxicity” value is -0.219% (inactive).

For `O=C(O)C1(Nc2ccccc2Cl)CCCC1`, the “activity change, negative = cytotoxicity” value is -3.18% (inactive). Next, `Cc1ccn2cc(-c3ccc(O)c(O)c3)nc2c1`: 0.075% (inactive); `Cc1ccc(-c2cn3cc(C)ccc3n2)cc1`: -9.81% (inactive). On to `COC(=O)C12OCC34C(CC5C(C)=C(O)C(=O)CC5(C)C3C(O)C1O)OC(=O)C(OC(=O)C=C(C)C)C24` (stereo unspecified), for which the “activity change, negative = cytotoxicity” value is 0.417% (inactive). Next, `O=C(NCCCn1ccnc1)C(=O)NCC1OCCCN1S(=O)(=O)c1ccccc1` (stereo unspecified): 3.35% (inactive); `CC(C)c1c(O)c2c(n(-c3ccccc3)c1=O)CCCC2`: 5.24% (inactive); `Cc1ccc(NC(=O)c2cc3ccccc3oc2=O)cc1S(=O)(=O)N(C)C`: -2.4% (inactive). Turning to `O=C1CCc2cccc(O)c2N1`, the “activity change, negative = cytotoxicity” value is 3.06% (inactive). Next, `Cc1ccc(Cn2ccc(NC(=O)c3nn(C)cc3[N+](=O)[O-])n2)cc1`: -12.5% (inactive). Next, `Cc1ccc(C(=O)Nc2cnc3ccccc3c2)cc1`: -4.82% (inactive); `COC(=O)c1ccccc1NC(=S)N(Cc1ccc2c(c1)OCO2)Cc1cc2cc(OC)ccc2[nH]c1=O`: -10.8% (inactive). Next, `CC(C)c1nnc(NC(=O)c2nc(S(=O)(=O)Cc3ccc(F)cc3)ncc2Cl)s1`: -7.09% (inactive). For `COCc1nn2c(N)c(C#N)cnc2c1-c1ccccc1`, the “activity change, negative = cytotoxicity” value is 0.007% (inactive). Next, `C=CCOc1nc2c(c(=O)n(C)c(=O)n2C)n1Cc1ccc(Cl)cc1`: -6.18% (inactive); `COc1ccc(CCNC(=O)CCC(=O)N2CCOc3ccc(Cl)cc32)cc1OC`: -4.82% (inactive); `CCOC(=O)N1CCN(CC(c2ccccc2)c2ccccc2)CC1`: -2.51% (inactive). For the molecule `COc1ccccc1NC(=O)Cn1cc(C(=O)C2CC2)c2ccccc21`, the “activity change, negative = cytotoxicity” value is -17.6% (inactive).

Regarding `CCC(CC)CN1C(N(C)C)=NC[C@@H]1CC(C)C`, the “activity change, negative = cytotoxicity” value is -2.51% (inactive).
